Assay [1] has as its target Androgen receptor (Homo sapiens) (UniProt P10275). As to the kind of experiment: qHTS assay to identify small molecule antagonists of the androgen receptor (AR) signaling pathway using the MDA cell line in the presence of 0.5 nM R1881 (AID 1259243). Note: nearly all actives have a fitted effect of over 50% in size. Note: potency is the fitted concentration of half-maximal effect. A digest of the protocol:
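Reporter cells cultured without CO2 receive test chemicals, then 0.5 nM R1881 final; after 16 hr at 37C, ONE-Glo is added and light output recorded.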
A general note: In qHTS, concentration-response curves come from the screen itself.

The target of assay [2] is Estrogen receptor (Homo sapiens) (UniProt P03372). The assay can be described thus: qHTS assay to identify small molecule antagonists of the estrogen receptor alpha (ER-alpha) signaling pathway using the BG1 cell line in the presence of 0.1 nM 17-beta-estradiol (AID 1259244). Note: nearly all actives have a fitted effect of over 50% in size. Note: potency is the fitted concentration of half-maximal effect. In short, it runs like this:
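Estradiol at 0.1 nM (final) stimulates the endogenous ER-alpha of VM7Luc4E2 cells carrying an ERE-driven luciferase; compounds are co-incubated 22 h at 37C and luciferase output quantified by luminescence.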

Assay [3] in a line: qHTS assay to identify small molecule HDAC inhibitors (AID 1259364). Note: potency is the fitted concentration of half-maximal effect.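 Note: wild-type HCT-116 cells with endogenous class I/II HDAC activity; nearly all actives have a fitted effect of over 45% in size.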 A digest of the protocol: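 Read-out: luminescence of HDAC-Glo I/II reagent, 30 min RT, reflecting class I/II deacetylase activity in whole HCT-116 cells pre-exposed 2 h to DMSO-dissolved compounds.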
The nature of assay [4]: qHTS assay to identify small molecule HDAC inhibitors - cell viability counter screen (AID 1259365). Note: nearly all actives have a fitted effect of over 50% in size. Note: potency is the fitted concentration of half-maximal effect. A digest of the protocol: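 Wild-type HCT-116 cells were seeded at 1,500 per well, incubated overnight at 37 C, then exposed to compounds in DMSO for 2hr. Viability was read by CellTiter-Glo luminescence after 30min at room temperature.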
For assay [5], the target named is Estrogen receptor beta (Homo sapiens) (UniProt Q92731). The assay can be described thus: qHTS assay to identify small molecule agonists of the estrogen receptor beta (ER-beta) signaling pathway (AID 1259377; active = well fitted activation curve with a large enough effect in the signal ratio in the repeat runs, not every such curve was filed as active; the % refers to the signal ratio; note: potency is the fitted concentration of half-maximal effect). A digest of the protocol: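 ER-beta-UAS-bla HEK293T (GripTite) cells carrying a UAS-driven beta-lactamase reporter, in medium with 2% charcoal-stripped FBS, were exposed to compounds for 16 hr at 37C; LiveBLAzer B/G FRET substrate was then added and fluorescence read after 2 hours at room temperature.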

A short description of assay [6]: qHTS assay to identify small molecule agonists of the androgen receptor (AR) signaling pathway in the presence of an antagonist - cell viability counter screen (AID 1259379). Note: nearly all actives have a fitted effect of over 25% in size. Note: potency is the fitted concentration of half-maximal effect. In short, it runs like this: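 Seed MDA-kb2 at 3,000 cells/well; incubate 5 hr, 37C, 0% CO2. Add nilutamide to 3.0uM final, then pin compounds at 15 concentrations. Incubate 16 hr. Add CellTiter-Fluor at 15 hr, read fluorescence after 1 hr.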

The nature of assay [7]: qHTS assay to identify small molecule agonists of the estrogen receptor beta (ER-beta) signaling pathway - cell viability counter screen (AID 1259380). Note: nearly all actives have a fitted effect of over 30% in size. Note: potency is the fitted concentration of half-maximal effect. In short, it runs like this:
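CellTiter-Glo read, 30 min RT, same wells as bla assay; cells ER-beta-UAS-bla HEK293T; 16 hr compound, 37C; medium 2% charcoal-stripped FBS.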

The target in assay [8] is Androgen receptor (Homo sapiens) (UniProt P10275). As to the kind of experiment: qHTS assay to identify small molecule agonists of the androgen receptor (AR) signaling pathway in the presence of an antagonist (AID 1259381; calls by dose curve; note: nearly all actives have a fitted effect of over 15% in size). In short, it runs like this: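 Test compounds at 15 concentrations were incubated for 16hr with MDA-kb2 reporter cells in presence of 3.0uM nilutamide (final). Signal: ONE-Glo luciferase luminescence.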

Assay [9] in a line: qHTS assay to identify small molecule antagonists of the estrogen receptor beta (ER-beta) signaling pathway - cell viability counter screen (AID 1259382). Note: nearly all actives have a fitted effect of over 55% in size. Note: potency is the fitted concentration of half-maximal effect. A digest of the protocol:
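In this multiplexed counter screen, cells were seeded at 2,000 per well in medium with 2% charcoal-stripped FBS and incubated 6 hr before compound and 1nM final E2 were added. Sixteen hours later, ATP-based luminescence reported viability.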

Assay [10] deals with Estrogen receptor (Homo sapiens) (UniProt P03372). The assay can be described thus: qHTS assay to identify small molecule agonists of the estrogen receptor alpha (ER-alpha) signaling pathway in the presence of an antagonist (AID 1259383; calls by dose curve; note: nearly all actives have a fitted effect of over 15% in size; note: potency is the fitted concentration of half-maximal effect; for activation: top concentration of the series differs between compounds). A digest of the protocol: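 Stably transfected VM7Luc4E2 reporter cells, kept 5 days in charcoal-stripped serum, received ICI-182,780 at 10.0nM final before compound addition. Following 22hr incubation at 37C and 5% CO2, luciferase signal was read by luminescence.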

Assay [11] can be described thus: qHTS assay to identify small molecule agonists or antagonists of the thyroid stimulating hormone receptor (TSHR) signaling pathway - wild type cell line counter screen (AID 1259384; calls by dose curve). In short, it runs like this:
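Wild-type Hek293 cells, 800/well, 18 h at 37C, then compound with Ro20-1724 for 30 min RT. cAMP by HTRF (cAMP-d2/anti-cAMP cryptate), 1 h RT, fluorescence read. 15 concentrations, triplicates.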

The nature of assay [12]: qHTS assay to identify small molecule agonists of the estrogen receptor alpha (ER-alpha) signaling pathway in the presence of an antagonist - cell viability counter screen (AID 1259386).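 Note: cells exposed to compounds for 22 h at 37 °C before the viability read; nearly all actives have a fitted effect of over 30% in size.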 Note: potency is the fitted concentration of half-maximal effect. In short, it runs like this:
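Viability counter screen using VM7Luc4E2 (full-length ER-alpha, four ERE-luciferase). The cells were treated with compounds alongside ICI-182,780 10.0nM for 22hr, and live-cell protease fluorescence was quantified with CellTiter-Fluor.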

Assay [13] can be described thus: qHTS assay to identify small molecule phospholipidosis (PLD) inducers (AID 1259344; active = well fitted curve in the direction sought with a large enough effect; an effect the other way counts as inactive or inconclusive). A digest of the protocol:
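HepG2 cells, 900/well, treated with compound plus LipidTOX Red for 24 h at 37 C; amiodarone positive and DMSO negative controls. Fixed with paraformaldehyde/Hoechst, then high-content imaging scored LipidTOX pit count and integrated intensity per well and per cell.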

Assay [14] is described as follows: qHTS assay to identify small molecule antagonists of the sonic hedgehog signaling (Shh) pathway (AID 1259369; calls by dose curve; note: nearly all actives have a fitted effect of over 45% in size; note: potency is the fitted concentration of half-maximal effect). In short, it runs like this: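 For antagonist detection, the reporter line received test compounds together with conditioned medium, incubated 24hr at 37 C, 5% CO2, then luminescence was recorded following 30min room-temperature luciferase reagent incubation.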

The nature of assay [15]: qHTS assay to identify small molecule agonists of the sonic hedgehog signaling (Shh) pathway - cell viability counter screen (AID 1259366). Note: nearly all actives have a fitted effect of over 50% in size. Note: potency is the fitted concentration of half-maximal effect. A digest of the protocol: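 NIH/3T3-derived 3T3 Gli1-Luc cells (stable Gli1-responsive firefly luciferase reporter) were seeded, rested 4 hr at 37 C/5% CO2, then exposed to compounds in DMSO for 24 hr; viability was read by CellTiter-Fluor fluorescence in the same wells.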

A short description of assay [16]: qHTS assay to identify small molecule antagonists of the sonic hedgehog signaling (Shh) pathway - cell viability counter screen (AID 1259367). Note: nearly all actives have a fitted effect of over 55% in size. Note: potency is the fitted concentration of half-maximal effect. A digest of the protocol:
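NIH/3T3-derived Gli1-Luc reporter cells, 2,000/well, plated 4 hr before compound addition, then stimulated with conditioned medium for 24 hr at 37C. Viability measured in the same wells by CellTiter-Fluor fluorescence, reagent added at 23 hr for 1 hr.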

Assay [17] is described as follows: qHTS assay to identify small molecule agonists of the sonic hedgehog signaling (Shh) pathway (AID 1259368; calls by dose curve; note: series mostly up to about 92 µM; nearly all actives have a fitted effect of over 15% in size). In short, it runs like this: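 A Gli1 transcriptional response element controlled firefly luciferase in 3T3Gli1-Luc cells. Compounds and a positive control were added 4 hr after plating, and cells were incubated a further 24 hr at 37 C before luminescence detection.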

Assay [18] has as its target Thyrotropin receptor (Homo sapiens) (UniProt P16473). As to the kind of experiment: qHTS assay to identify small molecule antagonists of the thyroid stimulating hormone receptor (TSHR) signaling pathway (AID 1259385; calls by dose curve; note: nearly all actives have a fitted effect of over 20% in size; note: potency is the fitted concentration of half-maximal effect). In short, it runs like this:
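TSHR-HEK293 cells (800/well) plated 18 h, then compounds with Ro20-1724 and TSH at 1.5 ng/mL final, 30 min at room temperature. cAMP quantified by HTRF (cAMP-d2/anti-cAMP-cryptate, 1 h); 15 concentrations in triplicate.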

Assay [19] has as its target Progesterone receptor (Homo sapiens) (UniProt P06401). As to the kind of experiment: qHTS assay to identify small molecule agonists of the progesterone receptor (PR) signaling pathway (AID 1346784; calls by dose curve; note: nearly all actives have a fitted effect of over 30% in size). A digest of the protocol:
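PR-UAS-bla HEK 293T cells carrying a UAS-driven beta-lactamase reporter were seeded in medium with 2% charcoal-stripped FBS, preincubated 6 hr at 37C, then exposed to compounds in DMSO for 16 hr; agonism was read by LiveBLAzer B/G FRET fluorescence.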

SMILES strings stand for the structures. “And” between values parts separate entries of the source, which are not always exact repeats. Equal entries are not always repeated. Inconclusive results are not listed. A structure can be active in one record and inactive in another. The source made the active and inactive calls. Unless noted, calls come from the whole dose curve; as a rule, active = well fitted curve in the direction sought with a large enough effect in the repeat runs; inconclusive = weak or mixed curves; inactive = no such curve, though single readings can be large; an effect the other way counts as inactive or inconclusive.
% is set by controls: 0 for no effect and ±100 for the full control effect.

Chain of Thyrotropin receptor (Homo sapiens) (P16473 whole entry, looked up): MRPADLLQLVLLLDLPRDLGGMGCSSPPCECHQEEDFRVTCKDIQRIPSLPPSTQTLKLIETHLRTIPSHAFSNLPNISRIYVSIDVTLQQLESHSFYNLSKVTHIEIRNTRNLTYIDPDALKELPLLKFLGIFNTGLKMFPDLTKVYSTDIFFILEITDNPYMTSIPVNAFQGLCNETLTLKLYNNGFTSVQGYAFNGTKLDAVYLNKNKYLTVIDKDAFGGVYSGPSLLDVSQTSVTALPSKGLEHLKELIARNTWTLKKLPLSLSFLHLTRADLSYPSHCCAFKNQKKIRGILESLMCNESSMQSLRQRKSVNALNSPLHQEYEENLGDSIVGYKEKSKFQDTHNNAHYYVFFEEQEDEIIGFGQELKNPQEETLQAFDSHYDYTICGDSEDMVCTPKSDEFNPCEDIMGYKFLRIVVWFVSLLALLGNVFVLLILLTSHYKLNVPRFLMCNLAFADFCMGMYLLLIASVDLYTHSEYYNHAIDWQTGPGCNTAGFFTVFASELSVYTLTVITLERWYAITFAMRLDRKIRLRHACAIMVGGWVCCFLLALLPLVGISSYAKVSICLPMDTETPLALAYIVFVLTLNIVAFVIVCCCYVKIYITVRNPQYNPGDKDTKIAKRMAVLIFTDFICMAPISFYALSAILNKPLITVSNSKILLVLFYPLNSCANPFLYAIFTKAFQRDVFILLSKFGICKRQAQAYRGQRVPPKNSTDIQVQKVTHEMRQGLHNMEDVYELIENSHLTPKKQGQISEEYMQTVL
Chain of Estrogen receptor (Homo sapiens) (P03372 whole entry, looked up): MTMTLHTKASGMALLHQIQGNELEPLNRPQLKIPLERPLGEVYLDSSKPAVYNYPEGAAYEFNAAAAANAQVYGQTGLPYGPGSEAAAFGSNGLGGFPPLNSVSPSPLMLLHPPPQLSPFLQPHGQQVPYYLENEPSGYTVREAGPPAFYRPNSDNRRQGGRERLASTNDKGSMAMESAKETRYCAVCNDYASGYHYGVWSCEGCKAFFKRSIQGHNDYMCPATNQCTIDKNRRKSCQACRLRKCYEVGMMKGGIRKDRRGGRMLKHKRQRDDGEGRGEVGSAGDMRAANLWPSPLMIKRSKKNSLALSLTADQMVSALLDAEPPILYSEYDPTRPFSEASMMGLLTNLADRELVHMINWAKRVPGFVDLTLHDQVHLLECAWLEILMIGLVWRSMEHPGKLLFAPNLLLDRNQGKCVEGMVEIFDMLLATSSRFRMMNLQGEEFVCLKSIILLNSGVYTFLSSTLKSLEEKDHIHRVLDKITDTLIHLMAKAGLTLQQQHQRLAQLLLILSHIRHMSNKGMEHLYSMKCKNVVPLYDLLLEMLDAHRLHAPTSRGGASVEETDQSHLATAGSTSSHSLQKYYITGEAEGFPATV
Chain of Estrogen receptor beta (Homo sapiens) (Q92731 whole entry, looked up): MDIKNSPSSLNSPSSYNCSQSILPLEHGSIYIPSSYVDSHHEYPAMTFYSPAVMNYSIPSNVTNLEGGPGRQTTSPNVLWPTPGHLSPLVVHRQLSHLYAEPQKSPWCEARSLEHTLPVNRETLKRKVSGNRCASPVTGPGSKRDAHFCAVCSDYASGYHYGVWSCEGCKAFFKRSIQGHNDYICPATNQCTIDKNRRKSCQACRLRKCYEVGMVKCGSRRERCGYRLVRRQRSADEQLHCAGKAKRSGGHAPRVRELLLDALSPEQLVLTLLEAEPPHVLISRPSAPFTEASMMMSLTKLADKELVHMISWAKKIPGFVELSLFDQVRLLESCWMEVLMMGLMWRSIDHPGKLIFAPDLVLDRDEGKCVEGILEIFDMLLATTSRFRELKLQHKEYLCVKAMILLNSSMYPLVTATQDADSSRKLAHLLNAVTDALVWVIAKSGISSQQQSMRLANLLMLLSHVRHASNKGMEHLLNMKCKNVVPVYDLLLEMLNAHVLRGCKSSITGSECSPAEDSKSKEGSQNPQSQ
Chain of Androgen receptor (Homo sapiens) (P10275 whole entry, looked up): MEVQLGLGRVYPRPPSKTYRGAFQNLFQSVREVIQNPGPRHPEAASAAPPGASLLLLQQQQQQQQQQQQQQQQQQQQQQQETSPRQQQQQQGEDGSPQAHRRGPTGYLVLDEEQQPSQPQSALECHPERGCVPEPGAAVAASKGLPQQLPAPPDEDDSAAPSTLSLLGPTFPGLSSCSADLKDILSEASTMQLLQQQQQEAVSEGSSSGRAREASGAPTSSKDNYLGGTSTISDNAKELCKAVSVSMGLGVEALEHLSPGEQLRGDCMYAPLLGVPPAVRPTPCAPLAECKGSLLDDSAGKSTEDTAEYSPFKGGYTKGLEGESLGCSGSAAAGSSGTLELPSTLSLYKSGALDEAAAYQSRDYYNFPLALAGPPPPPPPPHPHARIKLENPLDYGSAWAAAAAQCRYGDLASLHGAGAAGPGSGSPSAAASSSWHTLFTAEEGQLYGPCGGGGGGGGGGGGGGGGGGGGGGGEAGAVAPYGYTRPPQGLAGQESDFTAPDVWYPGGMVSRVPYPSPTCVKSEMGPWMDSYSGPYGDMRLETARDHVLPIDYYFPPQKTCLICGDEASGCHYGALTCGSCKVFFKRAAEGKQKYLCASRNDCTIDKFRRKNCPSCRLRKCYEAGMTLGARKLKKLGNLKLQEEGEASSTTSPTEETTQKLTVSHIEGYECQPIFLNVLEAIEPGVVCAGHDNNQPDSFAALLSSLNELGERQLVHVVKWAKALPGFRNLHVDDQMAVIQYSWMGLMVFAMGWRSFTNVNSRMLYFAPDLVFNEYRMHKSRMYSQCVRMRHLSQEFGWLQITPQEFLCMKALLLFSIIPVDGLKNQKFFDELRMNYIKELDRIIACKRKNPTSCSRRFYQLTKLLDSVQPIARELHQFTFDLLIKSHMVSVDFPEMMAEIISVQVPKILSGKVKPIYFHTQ
Chain of Progesterone receptor (Homo sapiens) (P06401 whole entry, looked up): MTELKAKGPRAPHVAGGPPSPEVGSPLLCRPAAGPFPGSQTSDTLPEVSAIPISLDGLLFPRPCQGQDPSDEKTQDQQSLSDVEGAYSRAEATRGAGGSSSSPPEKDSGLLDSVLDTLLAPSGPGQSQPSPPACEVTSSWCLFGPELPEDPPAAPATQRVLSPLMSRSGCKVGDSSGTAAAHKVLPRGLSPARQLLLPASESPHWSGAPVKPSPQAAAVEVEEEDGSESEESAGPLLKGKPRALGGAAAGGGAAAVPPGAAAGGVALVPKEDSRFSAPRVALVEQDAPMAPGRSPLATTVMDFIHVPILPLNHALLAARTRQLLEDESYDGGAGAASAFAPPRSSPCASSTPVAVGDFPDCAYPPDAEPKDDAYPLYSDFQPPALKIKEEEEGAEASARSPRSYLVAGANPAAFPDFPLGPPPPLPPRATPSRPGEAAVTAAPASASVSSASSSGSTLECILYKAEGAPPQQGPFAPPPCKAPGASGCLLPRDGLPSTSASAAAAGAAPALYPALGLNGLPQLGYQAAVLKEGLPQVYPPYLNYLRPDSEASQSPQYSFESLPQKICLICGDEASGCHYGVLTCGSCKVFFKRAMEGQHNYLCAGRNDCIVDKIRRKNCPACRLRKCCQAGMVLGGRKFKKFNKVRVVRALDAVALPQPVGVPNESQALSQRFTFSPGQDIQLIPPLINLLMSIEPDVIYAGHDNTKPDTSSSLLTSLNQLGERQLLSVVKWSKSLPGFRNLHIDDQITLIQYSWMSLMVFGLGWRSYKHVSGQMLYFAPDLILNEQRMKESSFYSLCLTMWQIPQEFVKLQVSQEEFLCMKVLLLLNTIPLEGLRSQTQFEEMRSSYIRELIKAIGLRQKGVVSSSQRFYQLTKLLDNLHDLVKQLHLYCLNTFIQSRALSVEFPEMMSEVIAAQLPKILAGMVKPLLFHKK

On to `CCCCCCOC(=O)c1ccc(O)cc1`, for which the Potency result in assay [1], in assay [2], in assay [4], in assay [5], in assay [6] and in assay [8] was “inactive” each time. For the same compound, the Potency entry in assay [9] and in assay [12] was “inactive” in each case. Further, the Potency in [3] is 24.4 µM (active) and 27.3 µM (active); in [7], 48.6 µM (active); in [10], 27.3 µM (active). For the same compound, the outcome in assay [11] was inactive.
In the case of `CCCCC(CC)CN=C(N)NC(N)=NCCCCCCN=C(N)NC(N)=NCC(CC)CCCC` (configuration not stated), the Potency is 11.9 µM (active) in assay [1]; 21.1 µM (active) in assay [2]; 29.8 µM (active) in assay [4]; 3.76 µM (active) in assay [14]; 18.8 µM (active) in assay [6]; 23.7 µM (active) in assay [7]. The results for the Potency in assay [9] and in assay [12] were 13.3 µM (active) and 23.7 µM (active), respectively. For the same compound, the Potency result in [13], in [3] and in assay [8] was “inactive” throughout.
With `CC(C)(C)C(=O)OCOC(=O)C1N2C(=O)CC2S(=O)(=O)C1(C)C` (configuration not stated), the Potency result in [1], in [2], in assay [3], in assay [4], in [15] and in assay [16] was “inactive” in each case. The Potency entry in assay [17], in assay [14], in [6], in [8], in [9] and in assay [18] was “inactive” each time. Further, the Potency result in assay [12] is “inactive”. For the same compound, in assay [13], the PLD induction was 3.21% [at 0.0123 µM] (inactive). Further, the call in [11] was inactive.
Regarding `CN(C)C(=O)C1(N2CCCCC2)CCN(CC[C@@]2(c3ccc(Cl)c(Cl)c3)CN(C(=O)c3ccccc3)CCO2)CC1`, the Potency in assay [1] is 28.6 µM (active); in assay [2], 57.1 µM (active); in assay [15], 16.1 µM (active); in [16], 50.9 µM (active); in assay [14], 18.1 µM (active); in assay [6], 57.1 µM (active). Moreover, the Potency was 36 µM (active) in assay [7], 28.6 µM (active) in assay [9], 64.1 µM (active) in [18] and 57.1 µM (active) in [12]. For the same compound, the Potency result in assay [3], in assay [4], in assay [17], in assay [5], in [8] and in assay [10] was “inactive” each time. The call in assay [11] was inactive.
With `CC[C@H](c1ccc(O)cc1)[C@@H](CC)c1ccc(O)cc1`, the Potency is 15.4 µM (active) and 26.6 µM (active) in assay [1]; 48.6 µM (active) in assay [2]; 54.5 µM (active) and inactive in assay [15]; 7.7 µM (active) in assay [14]; 0.0011 µM (active) in [5]; 48.6 µM (active) and inactive in assay [7]. The Potency in assay [10] was 4.3 nM (active) and 8.4 nM (active). For the same compound, the Potency result in [13], in [3], in assay [4], in assay [17], in [6] and in [8] was “inactive” throughout. The Potency entry in [9] and in assay [12] was “inactive” each time.
In the case of `Clc1ccc2nsnc2c1NC1=NCCN1`, the Potency result in assay [1], in assay [2], in assay [13], in assay [3], in assay [4] and in assay [16] was “inactive” each time. Further, the Potency entry in [17], in [14], in assay [5], in [6], in assay [7] and in assay [8] was “inactive” throughout. The Potency entry in [9], in [10], in assay [18], in assay [12] and in assay [19] was “inactive” throughout. Also, the result in assay [11] was inactive.
`COC(=O)C1=C(C)NC(C)=C(C(=O)OCCc2ccc(N3CCN(C(c4ccccc4)c4ccccc4)CC3)cc2)C1c1cccc([N+](=O)[O-])c1` (configuration not stated): the Potency entry in assay [1], in [2], in assay [3], in assay [4], in assay [15] and in assay [16] was “inactive” each time. Further, the Potency result in assay [17], in assay [14], in assay [6], in assay [7], in assay [8] and in assay [9] was “inactive” in each case. In addition, the Potency entry in assay [10] and in assay [12] was “inactive” in each case.

For the origin of these results see PubChem BioAssay (Tox21).
